Assay outcomes: PubChem BioAssay, National Center for Advancing Translational Sciences (NCATS)
In the library only some 14% were active in any assay of this set; here they are far more common.
Shiga toxin inh: inhibitors of Shiga toxin in Vero cells; inhibition, % at 38.7 µM; Vero cells, Shiga toxin protein synthesis inhibition reporter; hit rate 9.2% among 290,000; in the data active means inhibition mostly above about 28%, no sharp cut-off; inactive means mostly below about 43%
NS1 inh: blocks influenza NS1 protein function; Potency, µM (titrated, usually from 46.1 µM); hit rate 0.4% among 270,000; calls by dose curve; further: actives are rising curves; nearly all actives have a fitted effect of over 50% in size
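S. cerevisiae expressing influenza A NS1, grown in glucose, washed, then diluted 1:100 into pH 6.0 -URA galactose medium with 23 nl compound. Growth recovery read as OD600; NS1-free strain serves as control.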
FBPA Giardia inh: Giardia lamblia aldolase inhibition; purified Giardia FBPA; hit rate 0.71% among 290,000; Potency, µM (series often up to 59.6 µM), usual class: inhibitors; AID 2451; A8B2U2; further: nearly all actives have a fitted effect of over 55% in size
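40 nM FBPA preincubated 10 min at RT with compound (up to 57.5 uM final), then substrate plus GAPDH/TPI/NAD/arsenate coupling and diaphorase/resazurin added. Fluorescence read after 20 min at RT, 525/598 nm.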
CHX counter: counter-screen for Shiga toxin inhibitors: cycloheximide protein synthesis inhibition; max response, %; hit rate 12% among 300,000; cell reporter, cycloheximide protein synthesis inhibition counterscreen; AID 2314; in the data active means max response mostly above about 13%, no sharp cut-off; inactive means mostly below about 14%; further: read at 38.3 µM for the half of the compounds with a filed dose
LmPK inh: LmPK (Leishmania mexicana) enzyme inhibition | Q27686 | purified LmPK, Kinase-Glo ATP luminescence, 1 h | Potency, µM (highest dose often 57.5 µM), most hits filed as inhibitors | hit rate 0.37% among 290,000
Target sequence (Q27686 whole entry, looked up): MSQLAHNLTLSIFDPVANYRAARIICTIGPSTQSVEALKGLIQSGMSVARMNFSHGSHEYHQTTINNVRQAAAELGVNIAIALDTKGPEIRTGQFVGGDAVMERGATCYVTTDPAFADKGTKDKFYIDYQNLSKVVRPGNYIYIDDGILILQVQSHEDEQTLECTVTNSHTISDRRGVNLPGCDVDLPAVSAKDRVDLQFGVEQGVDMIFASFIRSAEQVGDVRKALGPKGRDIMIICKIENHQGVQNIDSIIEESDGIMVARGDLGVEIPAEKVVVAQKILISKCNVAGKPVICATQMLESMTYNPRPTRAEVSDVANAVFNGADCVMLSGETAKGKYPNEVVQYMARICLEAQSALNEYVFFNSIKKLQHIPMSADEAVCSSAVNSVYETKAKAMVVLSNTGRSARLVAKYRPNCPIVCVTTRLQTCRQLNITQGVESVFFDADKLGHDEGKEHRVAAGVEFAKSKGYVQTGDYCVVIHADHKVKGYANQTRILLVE
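qHTS format; LmPK 0.1 nM; substrates PEP 0.5 mM and ADP 0.1 mM. One-hour room-temperature incubation, then coupled luciferase luminescence; 0.5 nM enzyme wells mark activation.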
Large screens that a line does not name were inactive. Unless noted, the call rests on the fitted dose curve; in most records, active means well fitted curve in the direction sought with a large enough effect; inconclusive means small, poorly fitted or top-dose-only effect, or another doubt; inactive means no such curve, though single readings can be large; an effect the other way counts as inactive or inconclusive.

N#C/C(=C\C=C\c1ccccc1[N+](=O)[O-])C(=O)NCc1ccccc1	CHX counter 31 (no result: FBPA Giardia inh)
COc1ccc(/C=C/C(=O)c2c(C)nc3ccccn23)cc1	Shiga toxin inh 107, CHX counter 48
C[C@@]12C=Cc3occc3[C@H]1CC[C@@]13C[C@@H](CC[C@H]12)[C@@](O)(CO)C3	none (no result: NS1 inh, LmPK inh)
COc1cccc(-c2nnc(NC(=O)c3cccs3)s2)c1	none
CCN(CC(=O)NCc1ccc(F)cc1)C(=O)/C=C/c1cc(OC)ccc1OC	none
CC(C)C(=O)N1CCC(n2nccc2NC(=O)CCOc2ccccc2)CC1	CHX counter 17 (no result: FBPA Giardia inh)
CCC1CCCCN1CCCNC(=O)C1CC(=O)N(CCc2ccccc2)C1 (stereo unspecified)	none
Cc1ccc(-c2nc(CSCC(=O)N3CCOCC3)c(C)o2)cc1	Shiga toxin inh 73
Cc1ccc(C(=O)CCC(=O)NC2CCCC(C)C2C)cc1 (stereo unspecified)	none
CCOc1cc(/C=N/NC(=O)Nc2ccccc2)ccc1O	Shiga toxin inh 72, CHX counter 37
N#CC1=C(N)SC(N)=C(C#N)C1c1ccnc2ccccc12	FBPA Giardia inh inconclusive
Cc1cccc(NC(=O)/C=C/c2ccc([N+](=O)[O-])s2)c1	none
O=C(N/N=C\c1ccccc1F)c1ccc(-c2ccccc2)cc1	CHX counter 36 (no result: FBPA Giardia inh)
CC(C)(C)c1ccc(CN2N=C(/C=C/c3ccccc3)CCC2=O)cc1	none (no result: NS1 inh)
COc1ccc(OCC(=O)Nc2cccc(C(C)=O)c2)cc1	none
O=C(N/N=C/c1c(Cl)cccc1Cl)c1ccccc1F	Shiga toxin inh 46, CHX counter 26
COc1ccc(OC)c(Cc2nnc(CCC(=O)N3CCCCCC3)o2)c1	FBPA Giardia inh inconclusive
Cn1c(SCC(=O)c2ccccc2)nnc1-c1ccc(O)cc1	Shiga toxin inh 67.5, CHX counter 35.2
CC1CCCCN1CCCNC(=O)C1CCCN(c2ncnc3c2nc2n3CCCCC2)C1 (stereo unspecified)	none
CN(Cc1nc(Cc2ccccc2F)no1)[C@@H]1CS(=O)(=O)C[C@H]1O	none
O=C(N/N=C/c1ccco1)c1cc(-c2ccc3ccccc3c2)n[nH]1	CHX counter 17.9
C=CCn1c(SCC(=O)Nc2ccc(OC)cc2)nnc1-c1cnccn1	none (no result: FBPA Giardia inh)
O=C(/C=C/c1cccs1)N1CCc2ccccc21	CHX counter 27.1, LmPK inh 14.1µM
Clc1ccc(Cl)c2sc(N3CCOCC3)nc12	none (no result: Shiga toxin inh, FBPA Giardia inh, CHX counter, LmPK inh)
Cc1ccc(CN2CCN(/N=C/c3ccccc3)CC2)cc1	none
Cc1c(C(=O)NC2CCC(C)CC2)oc2ccccc12 (stereo unspecified)	Shiga toxin inh 61, CHX counter 46 (no result: FBPA Giardia inh)
CCCC(NS(=O)(=O)c1ccc(-c2ccc(=O)[nH]n2)s1)c1cccs1 (stereo unspecified)	Shiga toxin inh 23.3, CHX counter 23.5 (no result: FBPA Giardia inh)
Cc1nc(Cl)sc1C(=O)Nc1ccccc1	CHX counter 11
CCN(CC)c1ccc2cc(-c3nnc(-c4ccncc4)o3)c(=O)oc2c1	Shiga toxin inh active
CCc1c(C)sc(NC(=O)C2CCCO2)c1C#N (stereo unspecified)	CHX counter 17
CCOc1ccc(OCc2ccc(C(=O)OCc3ccccn3)o2)cc1	Shiga toxin inh 143, CHX counter 63
Cc1nc(NCc2ccccc2)c2nc(-c3ccccc3)n(CCCN3CCCCC3C)c2n1 (stereo unspecified)	none (no result: Shiga toxin inh, NS1 inh, CHX counter, LmPK inh)
Cc1ccccc1NC(=O)c1csc2c1CCCC2	Shiga toxin inh 100.0, CHX counter 40.7
O=c1oc(/C=C/c2ccc([N+](=O)[O-])s2)nc2ccccc12	CHX counter 12
CC(=O)Nc1cccc(C(=O)N/N=C/c2ccc(F)cc2)c1	Shiga toxin inh 83.0, CHX counter 33.9
CN(C)c1cccc2c1c(NC(=O)c1ccc(Cl)cc1)nn2C	FBPA Giardia inh 17.7µM
Cc1nc(-c2cccc(NC(=O)c3ccc(Br)o3)c2)cs1	none (no result: FBPA Giardia inh)
Cc1ccc2cc(NC(=O)c3ccccc3C)ccc2n1	Shiga toxin inh 81.3, CHX counter 33.7
C=C(C(=O)OCC)C(=O)c1ccccc1	none (no result: Shiga toxin inh, NS1 inh, CHX counter, LmPK inh)
CC(=O)c1cnc2c(-c3ccccc3)c(-c3ccccc3)nn2c1C	none
C#CCCCO/N=C1/C[C@@H](O)[C@@H](O)[C@@H]2[C@@H]3C(=O)N([C@@H](C)c4ccccc4)C(=O)[C@H]3CC[C@H]12	none (no result: Shiga toxin inh, NS1 inh, CHX counter, LmPK inh)
CC(C)=CCc1c(O)ccc(C(=O)Cc2ccccc2)c1O	none
Nc1ncnc2c1ncn2[C@@H]1O[C@H](COP(=O)(O)CP(=O)(O)OP(=O)(O)O)[C@H](O)[C@H]1O	none (no result: Shiga toxin inh, CHX counter, LmPK inh)
O=C(CC(=O)c1ccccc1)Nc1ccccn1	Shiga toxin inh 76, CHX counter 43
CCN(CC)C(=O)c1ccc(-c2ccccc2)cc1	Shiga toxin inh active, CHX counter 16
CCCOc1ccc(-c2nc(N3CCN(C)CC3)c3ccccc3n2)cc1	Shiga toxin inh 60.6, CHX counter 32.6
O=C(Nc1ccc([N+](=O)[O-])cc1)c1cc(Cl)sc1Cl	Shiga toxin inh 27 (no result: FBPA Giardia inh)
COc1ccc(N(CC(=O)NCC2CCCO2)S(=O)(=O)c2ccccc2)cc1OC (stereo unspecified)	none
Nc1ccc2nc(-c3ccc(N)c(Cl)c3)[nH]c2c1	Shiga toxin inh 77, CHX counter 25, LmPK inh inconclusive
CC(=O)c1ccc(-n2c(CCC(=O)O)ccc2-c2cccs2)cc1	none
O=C(O)CC1(CC(=O)Nc2ccc(C(F)(F)F)cc2)CCCC1	none
Fc1cccc(/C=N/Nc2nncc3ccccc23)c1	Shiga toxin inh 85.5, CHX counter 56.5
CCOC(=O)N1CCN(C(=O)CCSc2ccccc2)CC1	Shiga toxin inh 85, CHX counter 54
Cc1ccc(C2=NNC(c3cccc(F)c3)S2)cc1 (stereo unspecified)	none (no result: NS1 inh)
Cc1nc(C)c(C(=O)Nc2ccccc2)s1	none
O=C(Nc1ccc(-c2cn3ccccc3n2)cc1)c1ccco1	Shiga toxin inh 67.7, CHX counter 58.2, LmPK inh inconclusive
O=C(Nc1ccc2c(c1)OCCO2)C1CCN(C(=O)c2ccc([N+](=O)[O-])cc2)CC1	NS1 inh inconclusive
Cc1nc(CN(C)C(=O)CC2C(=O)NCCN2Cc2ccc(-c3ccccc3)cc2)cs1 (stereo unspecified)	Shiga toxin inh 25.6 (no result: FBPA Giardia inh)
C/C(=N\NC(=O)c1cccc(O)c1)c1cccc(NC(=O)c2ccc(F)cc2)c1	Shiga toxin inh 68.3, CHX counter 40.9 (no result: FBPA Giardia inh)
O=C(CSc1ccccc1)NCc1ccc(F)cc1	Shiga toxin inh 80, CHX counter 40
CC1CCN(C(=O)CSc2nc3ccccc3s2)CC1	CHX counter 34
O=C(N/N=C/c1ccc([N+](=O)[O-])cc1)c1cc(-c2ccc3c(c2)OCO3)n[nH]1	none
C/C(=N\NC1=NCCN1)c1ccc(Cl)cc1	none
O=C(Nc1cccs1)Nc1ccc(Br)cc1F	Shiga toxin inh 194.2, CHX counter 67.0
N#Cc1nc(COc2ccc(Cl)cc2)oc1N1CCCCCC1	none
COc1ccc(-c2nc(-c3cccc(C)c3)no2)cc1OC	Shiga toxin inh 60, CHX counter 25
CCOC(=O)C(=Cc1ccc(-c2ccsc2C(=O)OC)o1)C(=O)OCC	none
Cc1occc1-c1nnc(SCC(=O)c2ccccc2)n1CC1CCCO1 (stereo unspecified)	NS1 inh inconclusive, CHX counter 20.1
